# Test results published in PubChem BioAssay AID1159580 (chemical genetic matrix, 2015).
# In all, about 5,500 compounds went through this assay and about 2,000 (36%) were called active. Not shown: some 18% with an inconclusive outcome. The list shows a part of the results. Unmarked numbers belong to inactive results. Rule as the data show it: active = normalized growth mostly below about 0.91 (no sharp cut-off); inconclusive = no clear call, values can overlap the other calls; inactive = mostly above about 0.92.
# Experiment: chemical genetic growth profiling, strain panel (AID 1159580);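 also: tested at 20 µM; growth read once vehicle control cultures reached saturation at 30 °C; 1 = growth at the plate median or of vehicle wells; lower values mean less growth of the strain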
# Conditions: S. cerevisiae deletion strains, growth OD
# [1] = locus YDL101C, strain DUN1, stronger effect = lower value
# [2] = locus YHR030C, strain SLT2, stronger effect = lower value
smiles,measurement,setting,value
CCOC(=O)c1ccc(N=Cc2cc(Cl)cc(Cl)c2O)cc1,normalized growth,"locus YAR019C, strain CDC15, stronger effect = lower value",0.934
same,normalized growth,"locus YBL105C, strain PKC1, stronger effect = lower value",0.949
same,normalized growth,"locus YBR135W, strain CKS1, stronger effect = lower value",0.95
same,normalized growth,"locus YBR136W, strain MEC1, stronger effect = lower value",0.954
same,normalized growth,"locus YBR160W, strain CDC28, stronger effect = lower value",0.946
same,normalized growth,"locus YDL017W, strain CDC7, stronger effect = lower value",0.94
same,normalized growth,"locus YDL028C, strain MPS1, stronger effect = lower value",0.946
same,normalized growth,[1],0.946
same,normalized growth,"locus YDL108W, strain KIN28, stronger effect = lower value",0.948
same,normalized growth,"locus YDL132W, strain cdc53, stronger effect = lower value",0.975
same,normalized growth,"locus YDL214C, strain PRR2, stronger effect = lower value",0.3 (active)
same,normalized growth,"locus YDR052C, strain DBF4, stronger effect = lower value",0.95
same,normalized growth,"locus YDR226W, strain ADK1, stronger effect = lower value",0.969
same,normalized growth,"locus YDR477W, strain SNF1, stronger effect = lower value",0.289 (active)
same,normalized growth,"locus YER123W, strain YCK3, stronger effect = lower value",0.157 (active)
same,normalized growth,"locus YER133W, strain GLC7, stronger effect = lower value",0.344 (active)
same,normalized growth,"locus YFL009W, strain cdc4, stronger effect = lower value",0.964
same,normalized growth,"locus YFL029C, strain CAK1, stronger effect = lower value",0.923
same,normalized growth,"locus YFR003C, strain YPI1, stronger effect = lower value",0.939
same,normalized growth,"locus YFR019W, strain FAB1, stronger effect = lower value",0.153 (active)
same,normalized growth,"locus YFR028C, strain CDC14, stronger effect = lower value",0.957
same,normalized growth,"locus YGR040W, strain KSS1, stronger effect = lower value",0.349 (active)
same,normalized growth,"locus YGR052W, strain FMP48, stronger effect = lower value",0.257 (active)
same,normalized growth,"locus YGR092W, strain DBF2, stronger effect = lower value",0.135 (active)
same,normalized growth,[2],0.135 (active)
same,normalized growth,"locus YHR079C, strain IRE1, stronger effect = lower value",0.131 (active)
same,normalized growth,"locus YHR082C, strain KSP1, stronger effect = lower value",0.2 (active)
same,normalized growth,"locus YHR205W, strain SCH9, stronger effect = lower value",0.221 (active)
same,normalized growth,"locus YIL147C, strain SLN1, stronger effect = lower value",0.937
same,normalized growth,"locus YJL095W, strain BCK1, stronger effect = lower value",0.136 (active)
same,normalized growth,"locus YJL128C, strain PBS2, stronger effect = lower value",0.908
same,normalized growth,"locus YJL157C, strain FAR1, stronger effect = lower value",0.181 (active)
same,normalized growth,"locus YJR016C, strain ILV3, stronger effect = lower value",0.963
same,normalized growth,"locus YJR066W, strain TOR1 (second series), stronger effect = lower value",0.289 (active)
same,normalized growth,"locus YJR066W, strain TOR1, stronger effect = lower value",0.169 (active)
same,normalized growth,"locus YKL048C, strain ELM1, stronger effect = lower value",0.405 (active)
same,normalized growth,"locus YKL067W, strain YNK1, stronger effect = lower value",0.274 (active)
same,normalized growth,"locus YKL101W, strain HSL1, stronger effect = lower value",0.323 (active)
same,normalized growth,"locus YKL193C, strain SDS22, stronger effect = lower value",0.957
same,normalized growth,"locus YKL203C, strain TOR2, stronger effect = lower value",0.296 (active)
same,normalized growth,"locus YLR113W, strain HOG1, stronger effect = lower value",0.166 (active)
same,normalized growth,"locus YLR133W, strain CKI1, stronger effect = lower value",0.208 (active)
same,normalized growth,"locus YLR403W, strain SFP1, stronger effect = lower value",0.166 (active)
same,normalized growth,"locus YML070W, strain DAK1, stronger effect = lower value",0.198 (active)
same,normalized growth,"locus YMR001C, strain CDC5, stronger effect = lower value",0.943
same,normalized growth,"locus YMR205C, strain PFK2 (second series), stronger effect = lower value",0.308 (active)
same,normalized growth,"locus YMR277W, strain FCP1, stronger effect = lower value",0.96
same,normalized growth,"locus YNL006W, strain LST8, stronger effect = lower value",0.952
same,normalized growth,"locus YNL020C, strain ARK1, stronger effect = lower value",0.175 (active)
same,normalized growth,"locus YNL161W, strain CBK1, stronger effect = lower value",0.965
same,normalized growth,"locus YNL183C, strain NPR1, stronger effect = lower value",0.229 (active)
same,normalized growth,"locus YNL207W, strain RIO2, stronger effect = lower value",0.951
same,normalized growth,"locus YNL222W, strain SSU72, stronger effect = lower value",0.956
same,normalized growth,"locus YNL307C, strain MCK1 (second series), stronger effect = lower value",0.175 (active)
same,normalized growth,"locus YOL078W, strain AVO1, stronger effect = lower value",0.922
same,normalized growth,"locus YOL136C, strain PFK27, stronger effect = lower value",0.153 (active)
same,normalized growth,"locus YOR061W, strain CKA2, stronger effect = lower value",0.193 (active)
same,normalized growth,"locus YOR119C, strain RIO1, stronger effect = lower value",0.368 (active)
same,normalized growth,"locus YOR231W, strain MKK1, stronger effect = lower value",0.131 (active)
same,normalized growth,"locus YOR329C, strain SCD5, stronger effect = lower value",0.942
same,normalized growth,"locus YPL031C, strain PHO85, stronger effect = lower value",0.245 (active)
same,normalized growth,"locus YPL153C, strain RAD53, stronger effect = lower value",0.213 (active)
same,normalized growth,"locus YPL204W, strain HRR25, stronger effect = lower value",0.196 (active)
same,normalized growth,"locus YPL209C, strain IPL1, stronger effect = lower value",0.952
same,normalized growth,"locus YPL256C, strain CLN2, stronger effect = lower value",0.152 (active)
same,normalized growth,"locus YPR025C, strain CCL1, stronger effect = lower value",0.948
same,normalized growth,"locus YPR106W, strain ISR1, stronger effect = lower value",0.958
same,normalized growth,"locus YPR111W, strain DBF20, stronger effect = lower value",0.955
same,normalized growth,"strain NNK1, stronger effect = lower value",0.952
same,normalized growth,"strain TSCII, stronger effect = lower value",0.913
CCOC(=O)c1ccc(NC(=S)N2CCOCC2)cc1,normalized growth,"locus YAL013W, strain DEP1, stronger effect = lower value",1.01
same,normalized growth,"locus YBR229C, strain ROT2, stronger effect = lower value",0.979
same,normalized growth,"locus YCL061C, strain MRC1, stronger effect = lower value",0.939
same,normalized growth,[1],0.978
same,normalized growth,"locus YDR150W, strain NUM1, stronger effect = lower value",0.945
same,normalized growth,"locus YEL061C, strain CIN8, stronger effect = lower value",0.985
same,normalized growth,"locus YGR078C, strain PAC10, stronger effect = lower value",0.99
same,normalized growth,[2],0.956
same,normalized growth,"locus YHR087W, strain rtc3, stronger effect = lower value",0.974
same,normalized growth,"locus YJR043C, strain POL32, stronger effect = lower value",0.962
same,normalized growth,"locus YJR075W, strain HOC1, stronger effect = lower value",0.947
same,normalized growth,"locus YKL190W, strain CNB1, stronger effect = lower value",1.01
same,normalized growth,"locus YLR039C, strain RIC1, stronger effect = lower value",1
same,normalized growth,"locus YLR058C, strain SHM2 (second series), stronger effect = lower value",1.02
same,normalized growth,"locus YLR085C, strain ARP6, stronger effect = lower value",0.991
same,normalized growth,"locus YLR262C, strain YPT6, stronger effect = lower value",1
same,normalized growth,"locus YML094W, strain GIM5, stronger effect = lower value",0.978
same,normalized growth,"locus YMR219W, strain ESC1, stronger effect = lower value",0.999
same,normalized growth,"locus YMR263W, strain SAP30, stronger effect = lower value",0.933
same,normalized growth,"locus YMR307W, strain GAS1, stronger effect = lower value",0.965
same,normalized growth,"locus YNL153C, strain GIM3, stronger effect = lower value",0.982
same,normalized growth,"locus YNL298W, strain CLA4 (second series), stronger effect = lower value",0.951
same,normalized growth,"locus YNL322C, strain KRE1, stronger effect = lower value",1.01
same,normalized growth,"locus YNR030W, strain Alg12, stronger effect = lower value",1.01
same,normalized growth,"locus YOL006C, strain TOP1, stronger effect = lower value",0.805
same,normalized growth,"locus YPL055C, strain LGE1, stronger effect = lower value",0.888
same,normalized growth,"locus YPL241C, strain CIN2, stronger effect = lower value",0.988
same,normalized growth,"locus YPR135W, strain CTF4, stronger effect = lower value",0.972
